L3MBTL1 block = qHTS Assay for the Inhibitors of L3MBTL1; AlphaScreen L3MBTL1–H3K9me1 peptide binding; Potency, µM (titrated, usually from 57.1 µM), without a hit: top-dose activity, negative = inhibition, hits mostly inhibitors; actives 0.66% (n = 230,000); AID 485360, 2010; also: % is scaled to controls: 0 for no effect and ±100 for the full control effect; nearly all actives have a fitted effect of over 60% in size
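Read-out is AlphaScreen signal from streptavidin donor and nickel chelate acceptor beads (10 ug/mL final each) bridging L3MBTL1 (50 nM) and biotinylated K9-monomethylated H3(1-15) peptide (75 nM), after 30 min compound exposure at room temperature.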
Sfp inh = qHTS Assay for Inhibitors of Bacillus subtilis Sfp phosphopantetheinyl transferase (PPTase); 4'-phosphopantetheinyl transferase ffp (Bacillus subtilis), Q9F4F7; Biochemical Sfp PPTase activity, qHTS; Potency, µM, for the others: largest response in the series, negative = inhibition, hits mostly inhibitors; actives 3.5% (n = 310,000);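 also: the enzyme is Sfp with the accession as filed and its product quenches rhodamine fluorescence; 0% = enzyme reaction without inhibitor and -100% = no enzyme wells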
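Sfp 15 nM + cpd, 15 min RT; start w/ rhodamine-CoA 5 uM, BHQ-2-YbbR 12.5 uM (final); 50 mM Hepes pH 7.6, 10 mM MgCl2, 0.01% NP-40, 0.01% BSA; read 525/598 nm at 0 and 30 min.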
G9a block = qHTS Assay for Inhibitors of Histone Lysine Methyltransferase G9a; AID 504332, 2011; actives 8.8% (n = 350,000); Potency, µM (top dose mostly 102 µM), for the others: at the top dose activity, negative = inhibition, usual class: inhibitors; G9a H3K9 monomethylation, AlphaScreen, 2 h; also: % is scaled to controls: 0 for no effect and ±100 for the full control effect; nearly all actives have a fitted effect of over 75% in size
Target sequence (Q96KQ7 913-1193 limits assumed): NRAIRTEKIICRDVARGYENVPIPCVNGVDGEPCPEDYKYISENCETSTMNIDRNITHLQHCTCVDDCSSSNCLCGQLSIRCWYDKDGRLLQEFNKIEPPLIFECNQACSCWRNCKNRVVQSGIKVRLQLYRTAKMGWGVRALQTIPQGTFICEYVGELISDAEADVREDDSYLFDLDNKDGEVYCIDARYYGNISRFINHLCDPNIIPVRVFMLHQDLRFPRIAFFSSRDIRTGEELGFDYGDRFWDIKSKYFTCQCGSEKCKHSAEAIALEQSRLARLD
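Readings reflect AlphaScreen signal from monomethyl-H3K9 antibody detection. HMT at 20 nM; substrate b-H3K9 500 nM; cofactor SAM 20 uM; 2 h RT reaction; compounds tested as titrations in qHTS with 15 min preincubation.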
HP1b binding inh = HTS for Inhibitors of HP1-beta Chromodomain Interactions with Methylated Histone Tails | Chromobox protein homolog 1 (Homo sapiens), P83916 | AID 540317, 2011 | actives 0.56% (n = 390,000) | Potency, µM (doses to about 114 µM), for the others: at the highest dose activity change, negative = inhibition, actives largely listed as inhibitors | AlphaScreen HP1-beta / biotin-H3K9me3 peptide binding; also: nearly all actives have a fitted effect of over 70% in size
Target sequence (P83916 whole entry, looked up): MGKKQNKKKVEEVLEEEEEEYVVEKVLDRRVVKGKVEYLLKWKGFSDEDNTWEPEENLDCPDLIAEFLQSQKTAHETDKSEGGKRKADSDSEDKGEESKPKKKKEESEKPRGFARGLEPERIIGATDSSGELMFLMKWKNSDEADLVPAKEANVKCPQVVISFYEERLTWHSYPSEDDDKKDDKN
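AlphaScreen: HP1-beta (50 nM) preformed 30 min with biotin-H3(1-18)K9me3 peptide (50 nM) in PBS pH 7.4, 0.01% Tween-20. Compound added for 30 min at RT, then streptavidin donor/nickel chelate acceptor beads (10 ug/mL) for 30 min.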
JMJD2A Tudor = qHTS Assay for Inhibitors of JMJD2A-Tudor Domain. Lysine-specific demethylase 4A (Homo sapiens), O75164. AlphaScreen JMJD2A-Tudor / H3K4me3 peptide binding. Potency, µM (titrated, usually from 114 µM), inactives show at the top dose activity change, negative = inhibition, hits mostly inhibitors. actives 4.4% (n = 390,000); also: % is scaled to controls: 0 for no effect and ±100 for the full control effect; nearly all actives have a fitted effect of over 50% in size
BAZ2B inh = qHTS Assay for Inhibitors of BAZ2B; Bromodomain adjacent to zinc finger domain protein 2B (Homo sapiens), Q9UIF8; AlphaScreen BAZ2B-H3K14Ac peptide displacement; Potency, µM (series often up to 114 µM), inactives show at the highest dose activity change, negative = inhibition, hits mostly inhibitors; actives 4.4% (n = 360,000); AID 504333, 2011; also: % is scaled to controls: 0 for no effect and ±100 for the full control effect; nearly all actives have a fitted effect of over 60% in size
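Protein-peptide AlphaScreen: BAZ2B 50 nM, b-H3K14Ac 50 nM, 1x PBS pH 7.4 + 0.01% Tween-20. Preincubation 30 min RT; cpd 30 min RT (top 110 uM); beads 20 min RT, light-protected.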
Starred values were filed as active, the others as inactive; ? = inconclusive; . = no result shown; [ ] = dose if it differs, or a comment. This is a sample that favours compounds with a hit; in the whole collection about 12% have one here. Calls follow the shape of the dose curve; as a rule, active = well fitted curve in the direction sought with a large enough effect; inconclusive = small, poorly fitted or top-dose-only effect, or another doubt; inactive = no such curve, though single readings can be large; an effect the other way counts as inactive or inconclusive. Potency is read from the fitted curve at half-maximal effect.

SMILES	L3MBTL1 block	Sfp inh	G9a block	HP1b binding inh	JMJD2A Tudor	BAZ2B inh
CC(=O)Oc1ccc(C(=O)[C@H]2[C@H]3C(=O)N(c4cccc5ccccc45)C(=O)[C@H]3[C@@H]3C=CC=NN32)cc1	-12%	?	?	-20%	?	?
COc1ccc(OCC(=O)Nc2ccc(S(=O)(=O)N3CCCCC3)cc2)cc1	.	19%	-18%	21%	-29%	-12%
Cc1ccc(S(=O)(=O)N2CCN(CC(=O)N/N=C\c3ccccn3)CC2)cc1	-1%	-25%	5%	49%	-13%	1%
CCCc1cc(=O)[nH]c(Nc2cc(C)ccc2OC)n1	.	.	-3%[59 µM]	18%	-10%	-2%
COc1ccccc1C(=O)Nc1cc2c(cc1N1CCCCC1)n(C)c(=O)n2C	.	.	-32%[59 µM]	-23%	?	?
COc1cc(C(=O)O/N=C2\C=CC(=O)C(C)=C2)cc(OC)c1OC	6%	-4%	14µM*	22%	-20%	-33%
COc1cc(/C=C(\C#N)C(=O)Nc2cccc(C(=O)O)c2)ccc1OCc1ccc(F)cc1	.	4%	?	26%	-29%	-29%
COc1cc2c(cc1OC)C(C(C(=O)N(CCc1ccc(OC)c(OC)c1OC)CCc1ccc(OC)c(OC)c1OC)c1ccccc1)=NCC2 (configuration not stated)	.	10%	?	.	.	.
Cc1ccc(C(C)C)c(OCC(=O)Nc2ccc(N3CCN(S(C)(=O)=O)CC3)cc2)c1	-15%[11.4 µM]	10%	10µM*	26%	-6%	-13%
Oc1cccc(Nc2nc(O)c(/C=C3\C=Nc4ccccc43)s2)c1	-26%	-24%	50µM*	11%	-24%[11.4 µM]	?
CCCCCCN=CC1=C(O)CC(C)(C)CC1=O	-1%	9%	4%[2.33 µM]	51%	-5%	10%
CCOC(=O)C1=C(C)N(c2ccccc2)C(=O)C1CC(=O)O (configuration not stated)	3%	11%	18µM*	49%	5%	4%
COc1ccc(-c2cc(=O)c3c(O)c(OC)c(OC)c(OC)c3o2)cc1	.	15%	.	17%	-24%	.
COC(=O)[C@@]12CCCCN1[C@H](c1ccc(-c3ccc(F)cc3)cc1)[C@H]1C(=O)N(C)C(=O)[C@H]12	-1%	.	.	27%	-13%	.
Cc1nnc(N2CCCC(C(=O)NCCc3ccc(Cl)cc3)C2)c2nn(-c3ccccc3)c(C)c12 (configuration not stated)	.	.	-8%[59 µM]	16%	-9%	-38%
CSC1=NC(=O)/C(=C/c2ccc(SC)cc2)S1	-2%	-1%	-27%	19%	-21%	-15%
COc1ccc(C2Nc3cccc4cccc(c34)N2)cc1	-9%	2%	35µM*	?	?	40µM*
O=C1C2=CC[C@H]3C(=O)N(C[C@@H]4CCCO4)C(=O)[C@@H]3[C@@H]2[C@H](O)[C@@H]2O[C@H]12	.	-12%	.	.	.	.
COc1ccc(NC(=O)c2cc(-c3ccc(F)cc3)no2)cc1OC	.	.	?	-8%	?	-37%
Cc1cccc(N(C(=O)c2snc(C(N)=O)c2N)C(C(=O)NCc2ccccc2)c2ccncc2)c1 (configuration not stated)	.	15%	50µM*	?	-22%	6%
CCOc1ccccc1NC(=O)CSc1nc2ccccc2nc1Cc1ccc(C)cc1	.	.	43%[59 µM]	13%[57 µM]	-26%	-9%
CCN(CC)S(=O)(=O)c1cccc(-c2nnc(SCC(=O)NC)n2N)c1	1%	6%	-4%	43%	-7%	1%
O=C(NCCSc1ccccn1)c1ccc(Cl)cc1	.	14%	11%[59 µM]	53%	-8%	2%
O=[N+]([O-])c1ccc(CNc2ccc(Cl)cc2)s1	.	3%	45µM*	?	?	35µM*
NCCCCC(N)C(=O)NC(Cc1ccc(O)cc1)C(=O)NC(CCCCN)C(=O)O (configuration not stated)	.	12%	.	.	.	.
SMILES	L3MBTL1 block	Sfp inh	G9a block	HP1b binding inh	JMJD2A Tudor	BAZ2B inh
COC(=O)c1ccc(OCC2c3cc(OC)c(OC)cc3CCN2C(=O)c2cccc(C)c2)cc1 (configuration not stated)	.	.	-6%[59 µM]	-7%	?	-36%
COc1cc(/C=N/Nc2nncn2N)ccc1OCc1c(C)no[n+]1[O-]	-17%	71µM*	.	56%	-2%	-4%
C#CCOc1c(Br)cc(/C=C2/C(=O)ON=C2C)cc1OC	.	56µM*	40µM*	-34%	-30%	-20%
c1ccn2c(SCc3ccc4c(c3)OCCO4)nnc2c1	1%	?	56µM*	32%	-6%	?
O=C(Nc1ccc(C2CCCCC2)cc1)C1CCCN(c2ncccn2)C1 (configuration not stated)	-7%	6%	-2%	23%	-10%	3%
CC(=O)OCC1OC(C#Cc2ccc(Br)cc2)C=CC1OC(C)=O (configuration not stated)	.	-9%	.	.	.	.
COc1ccc(-c2cc3ccc(O)c(CN4CCC(C)CC4)c3oc2=O)cc1OC	.	.	1%[59 µM]	18%[57 µM]	-8%	8%
COc1ccc(-c2ccc(NS(=O)(=O)c3ccc(OC)c(OC)c3)cc2)nn1	.	.	-5%[59 µM]	23%[57 µM]	-11%	0%
CC(C)CCNC(=O)c1cccc(S(=O)(=O)N2CCc3ccccc32)c1	.	-7%	-4%[59 µM]	39%	-3%	-3%
Cc1ccc2[nH]c(O)c(N=Nc3ccccc3C)c2c1	.	35µM*	8.9µM*	71µM*	?	?
CCc1cc2c(cc3c(=O)n(CC(=O)NC4CCC(C)CC4)ncn32)s1 (configuration not stated)	.	.	-5%[59 µM]	11%	-14%	1%
COc1ccc(C(=O)N2CCC(C(=O)Nc3ccc(OC)c(OC)c3)CC2)cc1	26%	89µM*	-4%[59 µM]	33%	-23%	.
CCOc1ccccc1OCc1nn2c(COc3ccccc3)nnc2s1	0%	18µM*	?	?	?	-21%
CCOC(=O)c1ccc(NC(=O)c2c(NCc3cc(OC)ccc3OC)sc3c2CCC3)cc1	.	.	5µM*	29%	-20%	-13%
COc1ccc(S(=O)(=O)N(CCC(=O)O)Cc2ccccc2)cc1	-8%	27%	-15%	22%	6%	-23%
N#C/C(=C\c1ccc(OCc2ccc(F)cc2)cc1)C(=O)Nc1cccc(C(=O)O)c1	.	11%	-8%[12.7 µM]	22%	-31%	79µM*
Cc1ccc(NC(=O)CS(=O)CC(=O)NCCCN(C)c2ccccc2)cc1 (configuration not stated)	-15%	-18%	40µM*	10%	-10%	9%

High-throughput results as filed in PubChem BioAssay.
